The source of these data is PubChem BioAssay (NCATS).

Test [1] can be described thus: Counterscreen qHTS for small molecule stabilizers of the endoplasmic reticulum resident proteome: GLuc-NoTag assay (AID 1508627).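 Note: SH-SY5Y cells given compound then 100 nM thapsigargin to empty ER calcium; 0% = thapsigargin alone and -100% = DMSO vehicle control.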 In a few lines: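 Luminescence of Gaussia luciferase secreted into the medium (coelenterazine, 0.07x final, unlysed cells) was the read-out. Human SH-SY5Y neuroblastoma cells constitutively secreting untagged GLuc received compound for 19 h, then 100 nM thapsigargin for 4 h.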
For orientation: Counterscreens check selectivity or assay interference.

Test [2] can be described thus: Confirmatory qHTS for small molecule stabilizers of the endoplasmic reticulum resident proteome: Secreted ER Calcium Modulated Protein (SERCaMP) assay (AID 1508628). Note: nearly all actives have a fitted effect of over 40% in size. Note: potency is the fitted concentration of half-maximal effect. In a few lines:
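We seeded SH-SY5Y-GLuc-SERCaMP cells, added compounds (three concentrations in the primary run, eleven up to 76.6 uM in confirmation), incubated 16 h, depleted ER calcium with thapsigargin, and read luciferase 4 h later.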
A general note: qHTS replaces the single test concentration by a dilution series.

Test [3] is described as follows: Cell Viability qHTS for small molecule stabilizers of the endoplasmic reticulum resident proteome (AID 1508629).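 Note: human SH-SY5Y neuroblastoma cells carrying the GLuc-SERCaMP reporter; compound exposure about 46 h in total before the viability read; % is set by controls: 0 for no effect and ±100 for the full control effect.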 The note with it: cell viability counter-screen, 100 nM thapsigargin for final 4 h.
The target in test [4] is Lysosomal acid glucosylceramidase (Homo sapiens) (UniProt P04062). Briefly: Glucocerebrosidase-p2 (AID 348; in the data active = potency below about 10 µM; note: potency is the fitted concentration of half-maximal effect). The note with it: purified GBA, blue fluorogenic substrate, 40 min. An outline of the steps:
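Compounds titrated from 0.6 nM upwards against 0.2 nM enzyme in pH 5.9 citric acid/KH2PO4, taurocholate, tween-20; blue fluorogenic substrate 80 uM, 40 min room temperature, stopped and read Ex 365/Em 440 for AC50.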

Test [5] in a line: AP1 Signaling Pathway (AID 357; active = well fitted curve in either direction with a large enough effect, not every such curve was filed as active;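 note: ME-180 reporter cells stimulated with EGF at its EC50 level; % is set by controls: 0 for no effect and ±100 for the full control effect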). The conditions noted are these: ME-180 AP-1-bla reporter, EGF-induced, beta-lactamase ratio, 5 h; at 7.69 µM (top of the series) unless noted. An outline of the steps:
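Cells are seeded overnight, exposed to compound titrations and an EC50 level of EGF for 5 hours at 37 °C, then loaded with CCF4 dye for 2.5 hours. Beta-lactamase activity under the AP-1 element is read as a blue/green ratio.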

Test [6] has as its target Cytochrome P450 1A2 (Homo sapiens) (UniProt P05177). Description: p450-cyp1a2 (AID 410; calls by dose curve; note: potency is the fitted concentration of half-maximal effect). In a few lines: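 Inhibition was calculated relative to 57 uM furafylline (full inhibition). The reaction used human CYP1A2 at 20nM with Luciferin-ME at its Km, 100uM, driven by an NADPH-regenerating system for 60 min at room temperature.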
A short description of test [7]: NFAT Signaling Pathway (AID 444; active = well fitted curve in either direction with a large enough effect, not every such curve was filed as active;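 note: carbachol stimulus at about its EC50 of 1 µM final; % is set by controls: 0 for no effect and ±100 for the full control effect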). The conditions noted are these: Jurkat NFAT-bla M1, carbachol, beta-lactamase ratio, 5 h; at 7.69 µM (top of the series) unless noted. An outline of the steps:
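Read-out: CCF4 FRET ratio (460 nm/530 nm) after 1 h RT dye loading, used for %activity and AC50 from titration series. Cells: Jurkat NFAT-β-lactamase/M1 line, treated with compound plus 1 uM carbachol for 5 h, 37 °C.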

Test [8] can be described thus: Stat Signaling Pathway (AID 446; active = well fitted curve in either direction with a large enough effect, not every such curve was filed as active;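 note: ME-180 cervical cancer cells given 40 pM IL-6 alongside compound; SIE-controlled beta-lactamase reporter measured as 460/530 nm FRET emission ratio; % is set by controls: 0 for no effect and ±100 for the full control effect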). The conditions noted are these: ME-180 (cervical carcinoma) SIE beta-lactamase reporter, IL-6 stimulated, 5 h; at 7.69 µM (top of the series) unless noted. In a few lines:
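IL-6/STAT signaling read in ME-180 cells via an SIE beta-lactamase reporter. Stimulus was 40 pM IL-6 (its AC50) for 5 hrs, so both activation and inhibition register.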

In test [9] the target is Glucocorticoid receptor (Homo sapiens) (UniProt P04150). Description: GR-EFC Redistribution (AID 451; calls by dose curve; note: potency is the fitted concentration of half-maximal effect). The conditions noted are these: CHO-K1 GR-EFC translocation, beta-gal luminescence, 2 h. In a few lines:
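Translocation of GR-ED fusion to nuclear EA restores b-gal, read by luminescence after 1 h room-temperature detection. Engineered CHO-K1 biosensor cells, 1,000/well, exposed 2 h at 37 C to titrations up to 46 uM final.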

Test [10] concerns the target Mitogen-activated protein kinase 10 (Mus musculus) (UniProt Q61831). Briefly: JNK3 AlphaScreen Assay (AID 530; active = well fitted curve in either direction with a large enough effect, not every such curve was filed as active). In a few lines:
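Room-temperature AlphaScreen kinase assay; pre-activated HepG2 lysate as JNK3 source, biotin-GST-cJun(1-79) substrate, 10 uM ATP, compound 15 min preincubation.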
A general note: Alpha assays give light when donor and acceptor beads are brought close together.

Test [11] concerns the target Cytochrome P450 3A4 (Homo sapiens) (UniProt P08684). Briefly: qHTS Assay for Activators of Cytochrome P450 3A4 (AID 885). Note: nearly all actives have a fitted effect of over 65% in size. An outline of the steps: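 Quantitative HTS format: compounds preincubated with 20nM human CYP3A4 and Luciferin-PPXE substrate at KM, reaction started by NADPH regeneration, stopped after 60 min, luciferase luminescence read 20 min later.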
In test [12] the target is Cytochrome P450 2C19 (Homo sapiens) (UniProt P33261). Description: qHTS Assay for Inhibitors and Substrates of Cytochrome P450 2C19 (AID 899). Note: % is set by controls: 0 for no effect and ±100 for the full control effect; nearly all actives have a fitted effect of over 60% in size. In a few lines: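 5nM enzyme + 10uM Luciferin-H EGE (=KM), 50mM KPO4; cpd pin-transferred, 10 min 37C; NADPH regen, 60 min 37C; stopped w/ luciferin detection reagent, 20 min; luminescence. Normalized to 57uM ketoconazole (AC100).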
Sequence of Cytochrome P450 2C19 (Homo sapiens) (P33261 whole entry, looked up): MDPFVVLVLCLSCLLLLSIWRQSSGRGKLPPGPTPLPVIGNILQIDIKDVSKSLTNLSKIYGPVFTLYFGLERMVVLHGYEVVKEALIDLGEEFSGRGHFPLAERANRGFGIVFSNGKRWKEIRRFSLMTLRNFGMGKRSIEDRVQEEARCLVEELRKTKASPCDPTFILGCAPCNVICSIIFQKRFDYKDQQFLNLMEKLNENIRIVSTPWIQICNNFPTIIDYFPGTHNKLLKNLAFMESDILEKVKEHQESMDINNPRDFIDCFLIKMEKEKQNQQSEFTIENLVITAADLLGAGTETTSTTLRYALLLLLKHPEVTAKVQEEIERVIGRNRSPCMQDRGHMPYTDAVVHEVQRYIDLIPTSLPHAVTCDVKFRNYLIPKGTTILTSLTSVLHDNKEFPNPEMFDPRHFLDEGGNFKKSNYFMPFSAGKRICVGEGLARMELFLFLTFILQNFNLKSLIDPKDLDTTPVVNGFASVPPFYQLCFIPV

A short description of test [13]: qHTS Assay for Lipid Storage Modulators (AID 1519; calls by dose curve). The conditions noted are these: Drosophila S3 cells, BODIPY lipid droplet/cell ratio, laser cytometry, cells loaded with oleic acid; for activity change, negative = inhibition: at 57.5 µM (top of the series). In a few lines: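 Cells seeded at 5,000 per well were treated with compounds over a concentration series and loaded with oleic acid (400 uM, as added). Lipid droplet fluorescence (488 nm excitation, 500-530 nm channel) was read by laser-scanning cytometry and normalized to 20 uM Triacsin C.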

In test [14] the target is 3',5'-cyclic-AMP phosphodiesterase 4B (Homo sapiens) (UniProt Q07343). Description: qHTS Assay for Inhibitors of PDE-IV (AID 607; active = well fitted activation curve with a large enough effect in the main read-out, with a control signal flat, not every such curve was filed as active; note: % of control where 0% means no effect). In a few lines:
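Live HEK293 cells with a modified cyclic nucleotide-gated (CNG) channel report intracellular cAMP via membrane-potential dye fluorescence (ex 535/em 590 nm). Endogenous PDE-IV was targeted. Compounds were tested at up to 22.9 uM final; RO 20-1724 100 uM served as control.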

In test [15] the target is Glucocorticoid receptor (Homo sapiens) (UniProt P04150). Description: GR-GFP Redistribution (AID 450;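 active = compounds whose dose series gives a full or clear partial fitted curve of increased nuclear translocation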; note: potency is the fitted concentration of half-maximal effect). The note with it: U2OS GR-GFP nuclear translocation, laser cytometry, 2 h.
Sequence of Glucocorticoid receptor (Homo sapiens) (P04150 whole entry, looked up, the tested form may be a part): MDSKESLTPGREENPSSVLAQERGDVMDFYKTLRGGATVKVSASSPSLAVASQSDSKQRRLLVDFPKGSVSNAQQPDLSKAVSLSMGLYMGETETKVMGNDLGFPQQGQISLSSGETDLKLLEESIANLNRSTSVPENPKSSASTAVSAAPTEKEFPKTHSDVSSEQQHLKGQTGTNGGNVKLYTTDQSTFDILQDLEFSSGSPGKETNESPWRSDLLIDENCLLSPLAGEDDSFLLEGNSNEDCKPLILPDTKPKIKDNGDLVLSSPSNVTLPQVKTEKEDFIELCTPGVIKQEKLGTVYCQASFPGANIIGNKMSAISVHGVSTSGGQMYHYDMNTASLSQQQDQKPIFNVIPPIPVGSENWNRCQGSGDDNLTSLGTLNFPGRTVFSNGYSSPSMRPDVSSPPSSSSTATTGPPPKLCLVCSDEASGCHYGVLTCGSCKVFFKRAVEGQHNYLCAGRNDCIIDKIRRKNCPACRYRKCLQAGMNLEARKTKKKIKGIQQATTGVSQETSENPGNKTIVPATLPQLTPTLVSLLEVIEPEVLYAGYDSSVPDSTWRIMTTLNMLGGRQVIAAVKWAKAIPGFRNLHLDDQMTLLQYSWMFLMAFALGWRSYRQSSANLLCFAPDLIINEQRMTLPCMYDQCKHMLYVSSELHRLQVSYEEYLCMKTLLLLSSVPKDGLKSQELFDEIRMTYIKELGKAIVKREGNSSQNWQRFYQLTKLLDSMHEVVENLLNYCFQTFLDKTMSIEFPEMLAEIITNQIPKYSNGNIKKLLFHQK
In test [16] the target is Dual specificity protein kinase CLK4 (Homo sapiens) (UniProt Q9HAZ1). Description: qHTS Assay for Inhibitors of CDC-like Kinase 4 (Kinase-Glo Assay) (AID 1770). Note: % is set by controls: 0 for no effect and ±100 for the full control effect; nearly all actives have a fitted effect of over 65% in size. An outline of the steps:
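Inhibition was judged from remaining ATP, measured by Ultra-Glo luciferase bioluminescence after Clk4 (25 nM) had acted on RS peptide at 1 uM ATP for 4.5 hours, room temperature.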

For test [17] the target is unchanged. Description: qHTS Assay for Inhibitors of CDC-like Kinase 4 (ADP-Glo Assay) (AID 1771). Note: % is set by controls: 0 for no effect and ±100 for the full control effect; nearly all actives have a fitted effect of over 70% in size. In a few lines:
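Kinase reaction: Clk4 at 25 nM, RS repeat peptide substrate at 100 uM, ATP at 1 uM, 1 hr, room temperature. Product ADP detected as luciferase signal via ADP-Glo.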

Test [18] has the same target. Description: qHTS Assay for Inhibitors of CDC-like Kinase 4 (ADP-FP Assay) (AID 1795).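 Note: recombinant human CLK4 phosphorylating RS repeat peptide at 1 µM ATP; % is set by controls: 0 for no effect and ±100 for the full control effect; nearly all actives have a fitted effect of over 60% in size.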 An outline of the steps: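 Inhibition of ADP formation by 6.25 nM Clk4 is measured using 1 uM ATP and 100 uM RS repeat peptide over one hour. Produced ADP displaces a fluorescent tracer from antibody, lowering polarization.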
Test [19] deals with Ubiquitin carboxyl-terminal hydrolase 1 (Homo sapiens) (UniProt O94782). Briefly: Inhibitors of USP1/UAF1: Pilot qHTS (AID 504865).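 Note: rhodamine fluorescence freed from ubiquitin-rhodamine substrate followed over time; top concentration of the series differs between compounds; % is set by controls: 0 for no effect and ±100 for the full control effect; nearly all actives have a fitted effect of over 35% in size.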 In a few lines:
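Kinetic fluorescence assay: 1nM USP1/UAF1, 15 min compound preincubation, then 150nM Ub-Rho; 480/540 nm.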

The mark [20] stands for this setting: measured here: cell count channel max response.
Setting [21] is: measured here: lipid channel max response.

Results filed as inconclusive are left out. Active and inactive are the calls of the source. Unless noted, calls come from the whole dose curve; as a rule, active = well fitted curve in the direction sought with a large enough effect; inconclusive = small, poorly fitted or top-dose-only effect, or another doubt; inactive = no such curve, though single readings can be large; an effect the other way counts as inactive or inconclusive.

Sequence of Lysosomal acid glucosylceramidase (Homo sapiens) (P04062 whole entry, looked up): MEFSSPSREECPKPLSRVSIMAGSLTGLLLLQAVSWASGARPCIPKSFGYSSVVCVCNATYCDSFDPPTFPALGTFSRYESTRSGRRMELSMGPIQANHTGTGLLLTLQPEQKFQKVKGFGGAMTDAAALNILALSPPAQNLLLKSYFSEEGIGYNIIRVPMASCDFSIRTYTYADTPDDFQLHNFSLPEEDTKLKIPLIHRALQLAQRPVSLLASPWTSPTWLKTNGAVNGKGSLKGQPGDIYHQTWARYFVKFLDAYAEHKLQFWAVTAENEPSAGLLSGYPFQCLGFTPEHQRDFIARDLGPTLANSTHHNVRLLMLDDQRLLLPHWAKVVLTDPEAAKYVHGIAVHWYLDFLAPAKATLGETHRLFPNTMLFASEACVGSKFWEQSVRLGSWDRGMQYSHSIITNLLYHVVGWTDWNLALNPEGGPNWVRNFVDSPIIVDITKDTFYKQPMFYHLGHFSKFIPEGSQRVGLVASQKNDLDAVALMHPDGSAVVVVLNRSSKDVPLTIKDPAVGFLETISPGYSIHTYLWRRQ
Sequence of Dual specificity protein kinase CLK4 (Homo sapiens) (Q9HAZ1 whole entry, looked up): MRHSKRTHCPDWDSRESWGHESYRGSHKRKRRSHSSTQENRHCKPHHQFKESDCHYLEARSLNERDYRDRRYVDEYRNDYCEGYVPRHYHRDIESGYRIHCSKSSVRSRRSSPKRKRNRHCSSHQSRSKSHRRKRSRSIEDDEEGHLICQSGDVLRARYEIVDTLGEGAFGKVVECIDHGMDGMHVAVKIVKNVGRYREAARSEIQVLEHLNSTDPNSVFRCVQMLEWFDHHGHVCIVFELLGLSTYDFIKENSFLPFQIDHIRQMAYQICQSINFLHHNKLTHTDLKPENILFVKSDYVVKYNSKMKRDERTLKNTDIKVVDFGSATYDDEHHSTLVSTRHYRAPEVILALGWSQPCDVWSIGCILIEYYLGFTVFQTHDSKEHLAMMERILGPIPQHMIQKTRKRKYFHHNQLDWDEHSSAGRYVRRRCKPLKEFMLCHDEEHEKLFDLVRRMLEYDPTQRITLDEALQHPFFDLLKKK
Sequence of 3',5'-cyclic-AMP phosphodiesterase 4B (Homo sapiens) (Q07343 whole entry, looked up): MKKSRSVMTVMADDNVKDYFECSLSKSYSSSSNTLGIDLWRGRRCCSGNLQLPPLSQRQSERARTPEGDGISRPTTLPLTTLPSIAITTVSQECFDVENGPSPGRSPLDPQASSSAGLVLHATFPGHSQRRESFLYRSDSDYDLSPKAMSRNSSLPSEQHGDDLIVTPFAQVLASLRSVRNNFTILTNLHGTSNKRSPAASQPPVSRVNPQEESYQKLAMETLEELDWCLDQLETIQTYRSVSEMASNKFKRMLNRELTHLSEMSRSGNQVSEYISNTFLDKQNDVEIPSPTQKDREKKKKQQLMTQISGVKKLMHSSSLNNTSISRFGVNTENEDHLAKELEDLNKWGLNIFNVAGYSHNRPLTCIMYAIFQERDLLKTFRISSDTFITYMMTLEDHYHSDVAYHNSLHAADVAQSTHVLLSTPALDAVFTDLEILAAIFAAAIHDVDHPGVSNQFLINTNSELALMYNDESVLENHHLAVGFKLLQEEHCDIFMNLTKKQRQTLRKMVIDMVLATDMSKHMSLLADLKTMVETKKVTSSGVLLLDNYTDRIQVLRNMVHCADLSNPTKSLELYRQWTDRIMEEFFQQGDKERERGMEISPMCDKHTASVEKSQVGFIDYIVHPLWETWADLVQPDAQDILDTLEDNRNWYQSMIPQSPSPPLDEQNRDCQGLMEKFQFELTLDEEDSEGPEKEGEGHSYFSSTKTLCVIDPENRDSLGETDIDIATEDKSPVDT
Sequence of Cytochrome P450 1A2 (Homo sapiens) (P05177 whole entry, looked up): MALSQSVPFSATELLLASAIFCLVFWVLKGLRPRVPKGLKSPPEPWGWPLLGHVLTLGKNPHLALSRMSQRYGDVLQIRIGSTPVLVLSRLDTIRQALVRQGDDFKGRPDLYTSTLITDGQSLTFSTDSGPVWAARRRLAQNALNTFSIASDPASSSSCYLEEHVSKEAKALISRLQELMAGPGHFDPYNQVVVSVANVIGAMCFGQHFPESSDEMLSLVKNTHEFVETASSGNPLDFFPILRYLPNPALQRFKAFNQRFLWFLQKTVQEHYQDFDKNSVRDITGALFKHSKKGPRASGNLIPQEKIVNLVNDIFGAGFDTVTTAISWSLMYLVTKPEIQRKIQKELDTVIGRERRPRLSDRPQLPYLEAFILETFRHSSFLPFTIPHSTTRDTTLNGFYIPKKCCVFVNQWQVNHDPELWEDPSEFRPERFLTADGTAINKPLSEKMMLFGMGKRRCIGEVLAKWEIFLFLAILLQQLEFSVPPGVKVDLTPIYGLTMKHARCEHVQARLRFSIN
Sequence of Ubiquitin carboxyl-terminal hydrolase 1 (Homo sapiens) (O94782 whole entry, looked up): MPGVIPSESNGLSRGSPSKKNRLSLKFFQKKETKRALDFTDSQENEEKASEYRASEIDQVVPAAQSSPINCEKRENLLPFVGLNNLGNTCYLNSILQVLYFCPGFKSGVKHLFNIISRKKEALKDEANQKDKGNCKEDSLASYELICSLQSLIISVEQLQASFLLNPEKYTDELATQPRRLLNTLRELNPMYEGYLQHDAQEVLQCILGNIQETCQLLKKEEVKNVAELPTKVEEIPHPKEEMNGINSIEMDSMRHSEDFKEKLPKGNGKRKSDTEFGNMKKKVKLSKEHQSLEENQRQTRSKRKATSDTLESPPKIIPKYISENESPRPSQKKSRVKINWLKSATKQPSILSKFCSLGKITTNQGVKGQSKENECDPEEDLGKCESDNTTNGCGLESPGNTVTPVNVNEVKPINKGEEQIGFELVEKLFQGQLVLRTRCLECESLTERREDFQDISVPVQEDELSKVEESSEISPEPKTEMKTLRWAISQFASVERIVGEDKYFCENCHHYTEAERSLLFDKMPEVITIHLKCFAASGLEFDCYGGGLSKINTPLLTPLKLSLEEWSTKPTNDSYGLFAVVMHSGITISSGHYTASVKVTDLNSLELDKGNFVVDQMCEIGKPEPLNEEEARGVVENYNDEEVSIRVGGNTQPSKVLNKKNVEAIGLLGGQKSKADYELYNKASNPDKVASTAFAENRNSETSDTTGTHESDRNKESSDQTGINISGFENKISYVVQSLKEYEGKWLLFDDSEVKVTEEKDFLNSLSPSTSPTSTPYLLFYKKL
Sequence of Cytochrome P450 3A4 (Homo sapiens) (P08684 whole entry, looked up): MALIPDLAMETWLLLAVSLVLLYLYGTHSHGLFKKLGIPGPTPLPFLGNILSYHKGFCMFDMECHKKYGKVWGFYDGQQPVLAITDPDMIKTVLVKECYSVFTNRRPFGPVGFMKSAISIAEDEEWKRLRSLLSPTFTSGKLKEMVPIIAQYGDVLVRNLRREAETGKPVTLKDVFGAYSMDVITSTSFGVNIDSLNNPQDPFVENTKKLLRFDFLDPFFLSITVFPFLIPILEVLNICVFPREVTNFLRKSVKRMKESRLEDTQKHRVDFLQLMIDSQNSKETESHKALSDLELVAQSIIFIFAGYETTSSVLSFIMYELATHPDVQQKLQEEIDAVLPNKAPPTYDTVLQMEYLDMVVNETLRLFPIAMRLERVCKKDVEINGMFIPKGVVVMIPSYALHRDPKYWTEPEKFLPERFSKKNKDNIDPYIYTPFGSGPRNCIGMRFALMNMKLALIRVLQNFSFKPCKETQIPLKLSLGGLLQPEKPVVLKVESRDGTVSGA

On to `Cc1ccc(-n2c(C)cc(/C=N/NC(=O)c3ccncc3)c2C)cc1C`, for which the Potency result in [1] and in test [2] was “inactive” each time. For the same compound, the max response in [3] was 2.93% (inactive).

Take `Cc1nc2cnc(N3CCNCC3)nc2n(Cc2ccc(F)cc2)c1=O`: the Potency in test [4] was > 11.4 µM (inactive); in test [6] it was 12.6 µM (active); in test [9], > 46 µM (inactive); in test [2], 20 µM (active). Also, the figures for the activity change, negative = inhibition in test [5], in test [7] and in [13] were 7.46% (inactive), -14.9% (inactive) and 2.97% (inactive), respectively. The activity, negative = inhibition in [8] was 7.66% (inactive). In addition, in [10], the result was inactive. The Potency entry in test [11], in test [12] and in [1] was “inactive” in each case. For the same compound, the max response in [13] (setting [20]) was 14.9%; in test [13] (setting [21]), 19.5%; in test [3], 11.4% (inactive).

Turning to `O=C(Nc1cccc(F)c1)N1CCC2(CC1)CCN(S(=O)(=O)c1ccccc1)CC2`, the Potency was > 11.4 µM (inactive) in test [4] and > 46 µM (inactive) in [9]. Further, the activity change, negative = inhibition in test [5] was -14.1% (inactive); in [7], 11.4% (inactive); in test [13] it was -0.528% (inactive). In addition, in [8], the activity, negative = inhibition was -8.13% (inactive). In addition, the outcome in test [10] was inactive. Further, the Potency result in test [14], in test [1] and in [2] was “inactive” in each case. Also, the max response in [13] (setting [20]) is 0.271%; in test [13] (setting [21]) it was 1.82%; in [3], 3.59% (inactive).

With `COc1cccc(CN2CCN(C(=O)c3ccc(-c4ccccc4)cc3)CC2)c1`, the Potency entry in [1] and in [2] was “inactive” throughout.

On to `COc1cccc(Cn2c(=O)c(C)nc3cnc(N4CCN(C)CC4)nc32)c1`, for which the Potency was > 11.4 µM (inactive) in test [4], > 9.22 µM (inactive) in test [15] and > 46 µM (inactive) in test [9]. In addition, the activity change, negative = inhibition in test [5] is -0.444% (inactive); in test [7], 5.99% (inactive); in test [13], -3.34% (inactive). In addition, the activity, negative = inhibition in test [8] was -11.6% (inactive). Besides, the result in test [10] was inactive. The Potency result in [14], in test [16], in [17], in test [18], in [19] and in [1] was “inactive” throughout. The Potency entry in test [2] was “inactive”. Moreover, the max response in test [13] (setting [20]) is 13.5%; in test [13] (setting [21]), 7.13%.
